Structures are written as SMILES. Screen size: about 310,000 compounds; about 1,000 (0.32%) were called active. The rule behind the calls is not given here. These entries were drawn from the full list. Results with a measured potency or affinity are listed apart.

The nature of the assay: Inhibition of PhoP regulon, Salmonella typhi GFP reporter cells, confirmation, 4 h (AID 1850).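 Note: 0% = induced wells with vehicle and 100% = uninduced wells.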 Conditions: Salmonella Typhi PhoP-promoter GFP reporter, fluorescence, at 50 µM, stronger effect = higher value.
`CCC1(c2ccccc2)NC(=O)N(CC(=O)Nc2nnc(C3CC3)s2)C1=O` (configuration not stated): the inhibition is -9.36% (inactive).

As for `COc1ccc(OC)c2[nH]c(=O)c(CCNS(=O)(=O)c3ccc(C)cc3)cc12`, the inhibition was 7.93% (inactive).

Take `C#CCOCCOCCOCCNc1nc(N2CCN(C(=O)[C@H](CCC(=O)O)n3cc(C(N)Cc4ccc(O)cc4)nn3)CC2)nc(N2CCN(C(=O)[C@H](Cc3cc4ccccc4[nH]3)n3cc(C(N)CC(C)C)nn3)CC2)n1` (some centres not stated): the inhibition is 5.34% (inactive).

Consider `C#CCOCCOCCOCCNc1nc(N2CCN(C(=O)C(CCC(=O)O)n3cc(C(N)CC(C)C)nn3)CC2)nc(N2CCN(C(=O)C(Cc3cc4ccccc4[nH]3)n3cc(C(N)Cc4ccc(O)cc4)nn3)CC2)n1` (configuration not stated), for which the inhibition was -1.42% (inactive).

Regarding `C#CCOCCOCCOCCNc1nc(N2CCN(C(=O)C(Cc3ccc(O)cc3)n3cc(C(N)CC(C)C)nn3)CC2)nc(N2CCN(C(=O)C(Cc3cc4ccccc4[nH]3)n3cc(C(N)C(C)CC)nn3)CC2)n1` (configuration not stated), the inhibition is 18.1% (inactive).

As for `C#CCOCCOCCOCCNc1nc(N2CCN(C(=O)[C@H]([C@@H](C)CC)n3cc([C@@H](N)Cc4ccc(O)cc4)nn3)CC2)nc(N2CCN(C(=O)[C@H](Cc3cc4ccccc4[nH]3)n3cc([C@@H](N)C(C)CC)nn3)CC2)n1` (some centres not stated), the inhibition was 17.7% (inactive).

With `C#CCOCCOCCOCCNc1nc(N2CCN(C(=O)[C@H](Cc3ccc(O)cc3)n3cc([C@@H](N)C(C)CC)nn3)CC2)nc(N2CCN(C(=O)[C@H](Cc3cc4ccccc4[nH]3)n3cc([C@@H](N)CC(C)C)nn3)CC2)n1` (some centres not stated), the inhibition is 11% (inactive).

Regarding `C#CCOCCOCCOCCNc1nc(N2CCN(C(=O)[C@H]([C@@H](C)CC)n3cc([C@@H](N)CC(C)C)nn3)CC2)nc(N2CCN(C(=O)[C@H](Cc3cc4ccccc4[nH]3)n3cc([C@@H](N)Cc4ccc(O)cc4)nn3)CC2)n1`, the inhibition is -29.1% (inactive).

As to `CCc1ccccc1NNC(=O)c1cc(C)on1`, the inhibition was -26.6% (inactive).

Consider `Cc1cc(OCC(=O)N2CCC(C(=O)O)(c3ccccc3)CC2)c2c(C)c(C)c(=O)oc2c1`, for which the inhibition was 1.07% (inactive).

Regarding `O=C(Cn1cnc2c(oc3ccccc32)c1=O)N1CCCc2ccccc21`, the inhibition was 1.66% (inactive).

As to `Cc1cc(NC(=O)c2cccc(S(=O)(=O)N3CC(c4ccccc4)CC3=O)c2)no1` (configuration not stated), the inhibition is -38.2% (inactive).

As for `O=C1CC(C(=O)Nc2ccccc2)S/C(=N\NC(=O)c2ccccc2Cl)N1` (configuration not stated), the inhibition was 21.9% (inactive).

For `OC(c1cc(C(F)(F)F)nc2c(Cl)cc(Cl)cc12)C1CCCCN1` (configuration not stated), the inhibition was 0.54% (inactive).

`COc1ccc(OC)c(C(O)C2CCCCN2)c1` (configuration not stated): the inhibition was -3.76% (inactive).

As to `O=C(O)c1cc(C(F)(F)F)nc2c(C(F)(F)F)cccc12`, the inhibition is -2.04% (inactive).

On to `OC(c1cc(-c2ccc(C(F)(F)F)cc2)nc(C(F)(F)F)c1)C1CCCCN1` (configuration not stated), for which the inhibition is -0.73% (inactive).

Usually inhibition stands for the relative decrease from the control value, in per cent.

Values taken from PubChem BioAssay AID1850 (Southern Research Specialized Biocontainment Screening …, 2009).
